Reference: paper PMC7819943, “Rice protein-binding microarrays: a tool to detect cis-acting elements near promoter regions in rice”
Whole data set: some 35,000 sequences, median “fluorescence intensity (a.u.)” near 10,000, cut for the highest 2% near 52,000. Only a selection was taken, and the highest values are over-represented in it overall.

Target: T1, OsWOX13 (Oryza sativa, UniProt Q5QMM3 1-267)
T1 sequence: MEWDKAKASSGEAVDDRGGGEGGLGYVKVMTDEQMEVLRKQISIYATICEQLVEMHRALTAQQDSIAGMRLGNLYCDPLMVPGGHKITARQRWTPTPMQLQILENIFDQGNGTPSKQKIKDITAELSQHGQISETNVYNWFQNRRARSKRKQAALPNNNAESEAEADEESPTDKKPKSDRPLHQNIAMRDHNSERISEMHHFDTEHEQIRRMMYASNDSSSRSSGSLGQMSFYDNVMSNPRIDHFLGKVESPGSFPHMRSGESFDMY
Test: protein-binding microarray (RPBM); PBS, 2% BSA, 51.3 ng/ul salmon testes DNA, 50 uM zinc acetate, 200 nM TF, 25 C, 1 h; high values mean tight binding
Conditions: protein: recombinant; tags: N-terminal polyhistidine and DsRed monomer fusion (pET32a); label: CyDye5-dUTP incorporated in the synthesized complementary strand; 3' TTTTT single-stranded linker to array surface; dsDNA, one strand shown
Outline: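 Binding signal is defined as the fluorescence intensity of each feature in arbitrary units, read on an Axon 4000B scanner. Transcription factors with N-terminal polyhistidine and DsRed fusions came from E. coli BL21-CodonPlus and were purified on Ni–NTA. They were incubated at 200 nM for 1 h at 25 °C on a custom Agilent array that had been made double-stranded with Cy5-dUTP, with 50 µM zinc acetate present, and the array was washed.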

Q: Which binding signal does the source give for “AAACCAATTTCAATTACCAATTACTCCCTAATATTAGCTACGGAGTCACCTAGTGCAG” here?
A: 18900 fluorescence intensity (a.u.)

Q: “TCCAATTGATTGCAAATCGATTCCTCACTCCTCTCTTATCCGGAGTCACCTAGTGCAG” was tested. Which binding signal did it give?
A: 57400 fluorescence intensity (a.u.)

Q: For “TTGATCTGATTAATTAACTGATCAGACGGGTCGACGGGACCGGAGTCACCTAGTGCAG”, which binding signal is on record?
A: 55700 fluorescence intensity (a.u.)

Q: With “GATTGATGCAATTTAAATTATACTTAGTATTGGTGTATAACGGAGTCACCTAGTGCAG” as the sequence, how does the binding signal read?
A: 11400 fluorescence intensity (a.u.)

Q: For “AAGTCTAATTAATCCATCATTAGCAAATGTTTATTGTAGCCGGAGTCACCTAGTGCAG”, which binding signal is on record?
A: 26700 fluorescence intensity (a.u.)

Q: Which binding signal does the source give for “TTATACAAATTATACCTGTTAATTATTGTGATTGTTTGGTCGGAGTCACCTAGTGCAG” here?
A: 36800 fluorescence intensity (a.u.)

Q: “GATTTGATTTAAATCTTGAATAAATTTAATAAAATCCTATCGGAGTCACCTAGTGCAG” was tested. Which binding signal did it give?
A: 10000 fluorescence intensity (a.u.)

Q: “GCTAATTAAGTCCATTGCACATAGATCGATATGTGTACACCGGAGTCACCTAGTGCAG” was tested. Which binding signal did it give?
A: 27700 fluorescence intensity (a.u.)

Q: “TGTTAGATTTAATGTAATTGATTTGATATTTTAGATATTGCGGAGTCACCTAGTGCAG” was tested. Which binding signal did it give?
A: 49700 fluorescence intensity (a.u.)

Q: “ATAATTGATTGCTTTTGATGATTTCACCCTTATTTTGCTGCGGAGTCACCTAGTGCAG” was tested. Which binding signal did it give?
A: 65100 fluorescence intensity (a.u.)

Q: “TGTATTTAATTAGTTTGACAGAAACAAATTTGCTCAGTTACGGAGTCACCTAGTGCAG” was tested. Which binding signal did it give?
A: 37100 fluorescence intensity (a.u.)

Q: “GCCTTAATTGATTAACCGTGTAACATCTTCCTCACGCACCCGGAGTCACCTAGTGCAG” was tested. Which binding signal did it give?
A: 65500 fluorescence intensity (a.u.)

Q: For “GATTAATCCAATTGACTTTGATGAGGATGTGCCACTATTTCGGAGTCACCTAGTGCAG”, which binding signal is on record?
A: 6820 fluorescence intensity (a.u.)

Q: Which binding signal does the source give for “AGAGTTGTAATTAACCTTTTCAGGTTGTATTGACTGCAAGCGGAGTCACCTAGTGCAG” here?
A: 3760 fluorescence intensity (a.u.)

Q: How did the binding signal turn out when “AATTGACGTAATTTCAGGTCGTATTTGTGGTGCAACAACCCGGAGTCACCTAGTGCAG” was run?
A: 16600 fluorescence intensity (a.u.)

Q: How did the binding signal turn out when “GAATATTAAACTTCCAAAACAGGTCCAAAGCTATGTTCTTCGGAGTCACCTAGTGCAG” was run?
A: 57500 fluorescence intensity (a.u.)

Q: With “ACTATTATATTGATCAATTGATTACATAATTCACGTGTCGCGGAGTCACCTAGTGCAG” as the sequence, how does the binding signal read?
A: 43700 fluorescence intensity (a.u.)

Q: For “GTGTAATTTTGTTAGGAAATTTGGGTTTGAATCAGTGGAACGGAGTCACCTAGTGCAG”, which binding signal is on record?
A: 12500 fluorescence intensity (a.u.)

Q: With “GATAGATGATATACCCGTTAACAATGAGACGTTTGTGGAGCGGAGTCACCTAGTGCAG” as the sequence, how does the binding signal read?
A: 3270 fluorescence intensity (a.u.)

Q: “ATCCATGTAAATTAACTCATCCAATGTGACAGCACGACGCCGGAGTCACCTAGTGCAG” was tested. Which binding signal did it give?
A: 8800 fluorescence intensity (a.u.)

Q: For “ATCAAATCATATGTTAGATTGATCCTTCAATTAGTTAATTCGGAGTCACCTAGTGCAG”, which binding signal is on record?
A: 24400 fluorescence intensity (a.u.)

Q: How did the binding signal turn out when “CATGATTAATTAAATATTAACGATCATAAATTTGAAAATTCGGAGTCACCTAGTGCAG” was run?
A: 29300 fluorescence intensity (a.u.)

Q: “TTTACTCATGATTACGCTAATTATTCCACTCAATTCTCACCGGAGTCACCTAGTGCAG” was tested. Which binding signal did it give?
A: 26100 fluorescence intensity (a.u.)

Q: Which binding signal does the source give for “ATGTATTTGCTATTAAATTAATTATAGATGATTTAGAGCTCGGAGTCACCTAGTGCAG” here?
A: 16300 fluorescence intensity (a.u.)

Q: For “TGCATAAGTGTTAAATTGACAGCCACTTGGTCTGTTCGTTCGGAGTCACCTAGTGCAG”, which binding signal is on record?
A: 21700 fluorescence intensity (a.u.)
